# Shown is part of a subset that was picked to be rich in hits.
# BL2 CD40 inh = CD40 pathway inhibition in BL2 cells. BL2 NF-kB luciferase reporter, CD40L-induced, 4 h. inhibition, % at 10 µM. 0.94% of 83,000 active;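 active = mean inhibition of at least 50% with a set share of replicates also reaching that level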;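 note: 0% = neutral control wells and 100% = IKK inhibitor VII at 50 µM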
# An asterisk follows results filed as active; ! = not confirmed by another sample; [ ] = remark or other dose.
SMILES,BL2 CD40 inh
O=C(Nc1ccccc1Cl)N1[C@@H]2CNC[C@H]1C2c1ccc(/C=C/c2ccccc2)cc1 (stereo partly drawn),57.7*!
O=C(CCl)N=c1sccn1Cc1ccc(Cl)cc1Cl,88.9*
C[C@H]1CN([C@@H](C)CO)C(=O)c2c(c3ccccc3n2C)-c2ccccc2CO[C@@H]1CN(C)Cc1cccc(C(F)(F)F)c1,60.6*[25 µM]
CC(C)C#Cc1ccc([C@H]2[C@H](C#N)N(C(=O)c3ccccn3)[C@H]2CO)cc1,14.5[25 µM]
O=C(Nc1ccc(Cl)c(S(=O)(=O)N2CCOCC2)c1)c1cn2ccccc2n1,5.8
N#C[C@H]1[C@H](c2ccccc2C2=CCCCC2)[C@@H](CO)N1S(=O)(=O)c1cccc(F)c1,21.7
COc1ccc(C#Cc2ccc([C@H]3[C@H]4CN(C(=O)c5ccncc5)CCCCN4[C@H]3CO)cc2)cc1,52.5*[25 µM]
C/C=C/c1ccc(C2[C@H]3CNC[C@@H]2N3C(=O)Nc2ccccc2Cl)cc1 (stereo partly drawn),-3.5[25 µM]
Cc1ccc(OC(=O)N(C)C[C@@H]2OCc3ccccc3-c3ccccc3C(=O)N([C@H](C)CO)C[C@@H]2C)cc1,2.8[25 µM]
O=C(Cc1ccc2c(c1)OCO2)NN=Cc1ccc([N+](=O)[O-])o1,95.2*
C[C@H](CO)N1C[C@H](C)[C@@H](CN(C)Cc2ccc(Cl)c(Cl)c2)Oc2c(NC(=O)c3ccc(-c4nccs4)cc3)cccc2C1=O,-1.6[25 µM]
CC(=O)Nc1ccc2c(c1)CC(=O)N(C)C[C@@H](C)[C@@H](CN(C)C)O2,-1.6
C[C@H]1CN([C@@H](C)CO)C(=O)c2c(c3ccccc3n2C)-c2ccccc2CO[C@H]1CN(C)Cc1cccc(F)c1,12.3
O=C(NC1CCCCC1)[C@@H]1[C@@H](CO)[C@@H]2Cn3c(ccc(-c4ccccc4)c3=O)[C@H]1N2,0.5
OC[C@@H]1[C@@H](c2ccccc2)C2(CN(Cc3ccccn3)C2)N1CCC(F)(F)F,-11.6[25 µM]
CN(C)c1ccc(C=C2C=C(c3ccccc3)OC2=O)cc1,-1.2
COc1ccccc1C(=O)OCC(=O)Nc1ccc(Cl)cn1,48.9*
CCC(=O)N1[C@@H]2CN(C(=O)c3ccccc3F)c3ccccc3[C@@H]2[C@@H]1CO,19.0[25 µM]
CN(C)C(=O)c1ccc(-c2ccc([C@@H]3[C@@H](CO)N4C(=O)CN(C(=O)CC5CC5)C[C@@H]34)cc2)cc1,-4.7[25 µM]
N#C[C@H]1[C@H](c2ccccc2-c2ccccc2F)[C@H](CO)N1C(=O)c1ccccn1,8.3[25 µM]
O=C(Nc1ccccc1)N1CCCCN2[C@@H](CO)[C@@H](c3ccc(C#Cc4ccccc4)cc3)[C@@H]2C1,28.3
Cc1ccc(CN2CC(C(=O)Nc3ncc(C)s3)CC2=O)cc1 (stereo not drawn),78.2*
Cc1ccc2nc(N(CCN3CCOCC3)C(=O)CCS(=O)(=O)c3ccccc3)sc2c1,-33.1
C[N+](C)(C)CCC(=O)N1C/C(=C/c2ccccc2)C(=O)/C(=C\c2ccccc2)C1,-60.1
O=C([C@@H]1[C@@H](CO)[C@@H]2Cn3c(ccc(-c4ccc(F)cc4)c3=O)[C@H]1N2)N1CCCCC1,-7.5[25 µM]
SMILES,BL2 CD40 inh
O=C(Cn1cnnn1)NCCc1ccc(Cl)cc1Cl,8.1
Nc1nnc(CCOc2ccc(Cl)cc2)s1,-4.2
CN(C[C@@H]1N[C@H](CO)[C@H]1c1ccccc1)C(=O)c1ccccn1,-11.3[25 µM]
COc1cccc(NC(=O)C[C@H]2CC[C@H]3[C@H](COc4ccc(NC(=O)C5CCC5)cc4C(=O)N3C)O2)c1,-1.1
Cc1ccc(S(=O)(=O)N(C)C[C@@H]2OCCCC[C@@H](C)Oc3ccc(NS(=O)(=O)c4cccs4)cc3C(=O)N([C@@H](C)CO)C[C@@H]2C)cc1,6.6
CC(=O)N(C)C[C@H]1Oc2c(NS(C)(=O)=O)cccc2C(=O)N(C)C[C@@H]1C,-2.7
CC(C)C#Cc1ccc([C@@H]2[C@@H](C#N)N(C(=O)c3ccccn3)[C@@H]2CO)cc1,-10.5[25 µM]
COC(=O)C[C@H]1C[C@H]2c3cc(NC(=O)Nc4ccccc4)ccc3O[C@H]2[C@H](CO)O1,16.9[25 µM]
O=C(Nc1nc2ccccc2s1)c1ccc(F)cc1,-80.1
C[C@@H]1CN([C@H](C)CO)C(=O)c2c(c3ccccc3n2C)-c2ccccc2CO[C@@H]1CN(C)C(=O)Nc1ccc(F)cc1,-6.1[25 µM]
Cc1[nH]c2ccccc2c1C(c1ccncc1)N1CCN(c2ccccn2)CC1 (stereo not drawn),-2.8
O=C(c1cc(-c2ccc3c(c2)OCO3)on1)N1CCOCC1,48.3*
COc1ccccc1S(=O)(=O)N1[C@@H]2CNC[C@H]1[C@H]2c1ccc(-c2ccccc2C)cc1,15.3
CCc1sc(N2[C@@H](C#N)[C@@H](c3ccccc3-c3ccc(F)cc3)[C@@H]2CO)nc1C,-8.0[25 µM]
C[C@@H]1CN([C@H](C)CO)C(=O)CCCn2cc(nn2)CO[C@@H]1CN(C)C(=O)NC1CCCCC1,-5.3[25 µM]
CC(C)C(Cl)=NOC(=O)Nc1ccc(S(N)(=O)=O)cc1,112.3*
COc1ccc(C(=O)C=Cc2ccc(OCc3ccccc3)c(OC)c2)cc1OC,-16.0
CC(C)Sc1nc2ccccc2c(=O)[nH]1,6.0
CCCNC(=O)C[C@H]1CC[C@@H]2[C@H](COc3ccc(NC(=O)CC)cc3C(=O)N2C)O1,3.6[25 µM]
CC(C)NC(=O)N(C)C[C@H]1Oc2ccc(NS(C)(=O)=O)cc2C(=O)N(C)C[C@H]1C,4.5
O=C(CN1CCOCC1)N[C@H]1CC[C@H](CCNC(=O)C2CCCC2)O[C@@H]1CO,1.8
O=C1C=CC(=O)c2c(O)c(N3CCN(CCOCCO)CC3)c(Br)c(O)c21,85.4*
COc1ccc2[nH]c(=O)c3c(c2c1)OC(C)(C)C=C3,37.6*
CCOc1ccc(CCNC(=O)C2CC(=O)N(Cc3ccc(C)cc3)C2)cc1OCC (stereo not drawn),-10.8
O=C(NC1CCCC1)[C@H]1[C@H](CO)[C@H]2Cn3c(ccc(C4=CCCCC4)c3=O)[C@@H]1N2CC1CC1,0.4[25 µM]
SMILES,BL2 CD40 inh
C[C@@H]1CCCCO[C@@H](CN(C)Cc2ccc(Cl)c(Cl)c2)[C@@H](C)CN([C@H](C)CO)C(=O)c2cc(NS(=O)(=O)c3cccs3)ccc2O1,29.9[25 µM]
O=C(COC(=O)c1ccc(OC(F)F)cc1)Nc1ccc2c(c1)OCCO2,-5.7
CCCC(=O)Nc1ccc2c(c1)C(=O)N(C)[C@H]1CC[C@H](CC(=O)N3CCCCC3)O[C@H]1CO2,-2.4[25 µM]
COc1ccc(C#Cc2ccc([C@@H]3[C@@H](CO)N4CCCCN(C)C[C@H]34)cc2)cc1,-53.8[25 µM]
COc1ccc(S(=O)(=O)N(C)C[C@H]2Oc3ccc(NC(=O)Nc4ccc(C(F)(F)F)cc4)cc3C(=O)N([C@@H](C)CO)C[C@@H]2C)cc1,73.8*[25 µM]
CC=Cc1ccc2n(c1=O)C[C@H]1[C@H](CO)[C@@H](C(=O)NC3CCC3)[C@@H]2N1Cc1ccncc1 (mixture of isomers),-3.6
N#C[C@H]1[C@H](c2ccc(C#Cc3ccccc3F)cc2)[C@@H](CO)N1C(=O)C1CCCC1,56.1*
CCC(=O)N1C[C@@H](C)[C@@H](OC)CN(C)C(=O)c2cc(NC(=O)Nc3ccc(Cl)cc3)ccc2OC[C@@H]1C,15.7[25 µM]
O=C(Nc1cc(F)ccc1F)N[C@H]1CC[C@@H](CCn2cc(C3CCCC3)nn2)O[C@H]1CO,20.7
Cc1nc(N2[C@@H](C#N)[C@@H](c3ccccc3)[C@@H]2CO)sc1C,5.4[25 µM]
CC(=O)N(C)C[C@@H]1Oc2ccccc2C(=O)N(C)C[C@@H]1C,-1.3

# Screening results (PubChem)
